Screening data deposited in PubChem BioAssay by National Center for Advancing Translational Sciences (NCATS).
TDP1 cell CPT – DT40-hTDP1 cell growth loss with CPT. chicken DT40 Tdp1-/-;hTDP1 cells + 20 nM CPT, ATP luminescence, 48 h. Potency, µM (series often up to 46.2 µM), inactives show at the top dose activity change, negative = growth inhibition, hits mostly inhibitors. hit rate 12% among 420,000; also: potency is read from the fitted curve at half-maximal effect; nearly all actives have a fitted effect of over 55% in size
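Chicken DT40 Tdp1-/- cells stably complemented with human TDP1 were seeded at 400 cells/well in medium containing 20 nM camptothecin, exposed to pin-transferred compounds, and grown at 37 °C for at least 48 hr. Viability was read as ATP luminescence.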
IL-1B inflam inh – inhibitors of inflammasome signaling (IL-1 beta secretion); THP-1 LPS/ATP IL-1B secretion, AlphaLISA, 16 h; active compounds read low; activity change, % at 57.5 µM; hit rate 4.7% among 360,000; AID 743279; in the data active = activity change below about -50%; inconclusive = mostly about -30% to -49%
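Secreted IL-1B measured by AlphaLISA bead assay after 16 h compound exposure of THP-1 cells; compounds (final up to 57.5 uM) added 1 h before LPS (250 ng/mL) and ATP (1.25 mM) stimulation; lower signal means less secretion.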
uPA surface inh – blocks generation of uPA at the cell surface | hit rate 0.31% among 330,000 | Potency, µM (highest dose often 38.3 µM), for inactives: at the highest dose activity change, negative = inhibition, hits mostly inhibitors | cell surface uPA generation assay, qHTS; active = well fitted inhibition curve with a large enough effect; inconclusive = small, poorly fitted or top-dose-only effect; inactive = no such curve, though single readings can be large or run the other way; tested in mouse RAW 264.7 cells; also: potency is read from the fitted curve at half-maximal effect; nearly all actives have a fitted effect of over 55% in size
HT1080 IDH1KD tx – toxicity to HT-1080 IDH1 knockdown cells (counter line); HT-1080 IDH1 knockdown viability, ATP luminescence, 48 h; hit rate 2% among 360,000; Potency, µM (doses to about 46.1 µM), without a hit: at the highest dose activity, negative = toxicity, hits mostly cytotoxic;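 also: potency is read from the fitted curve at half-maximal effect; 0% = DMSO wells and -100% = cell-free medium wells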
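Viability of IDH1-knockdown HT-1080 fibrosarcoma cells was assessed by CellTiter-Glo after 48 h at 37 °C with titrated compound; concentration-effect curves were classified by fit quality and response size.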
TDP1 cell noCPT – qHTS for Inhibitors of human tyrosyl-DNA phosphodiesterase 1 (TDP1): qHTS in cells in absence of CPT | hit rate 15% among 420,000 | AID 686978, 2013 | Potency, µM (series often up to 46.2 µM), without a hit: at the highest dose activity change, negative = growth inhibition, usual class: inhibitors | DT40 Tdp1-/- hTDP1 cells, no CPT, ATP luminescence, 48 h; also: potency is read from the fitted curve at half-maximal effect; nearly all actives have a fitted effect of over 55% in size
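Growth of hTDP1-complemented DT40 Tdp1-knockout cells is measured by ATP luminescence after at least 48 hr compound exposure at 37 °C, with DMSO substituting for the 20 nM CPT used in the parallel screen.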
HT1080-NT tox – kills 2HG-producing HT-1080-NT fibrosarcoma cells; HT-1080-NT fibrosarcoma viability, CellTiter-Glo ATP luminescence, 48 h; Potency, µM (doses to about 46.1 µM), for inactives: at the top dose activity, negative = less viability, most hits filed as cytotoxic; hit rate 1.6% among 360,000; AID 686970;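 also: NT is the 2HG producing partner of a matched IDH1 knockdown line; potency is read from the fitted curve at half-maximal effect; 0% = DMSO-treated cells and -100% = media-only wells without cells; nearly all actives have a fitted effect of over 55% in size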
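HT-1080-NT; 750 cells/well; 5% FBS RPMI; 48 h compound, 37 degrees C; CellTiter-Glo luminescence; curve fitting and curve-class assignment.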
The depositor's hits bear a star; ? = inconclusive; . = no result shown; ! = a repeat was not active; [ ] = another dose, or the depositor's remark. In the library only some 19% were active in any assay of this set; here they are far more common. Unless noted, calls follow the shape of the dose curve; as a rule, active = well fitted curve in the direction sought with a large enough effect; inconclusive = small, poorly fitted or top-dose-only effect, or another doubt; inactive = no such curve, though single readings can be large; an effect the other way counts as inactive or inconclusive. Unless noted, % is scaled to controls: 0 for no effect and ±100 for the full control effect.

SMILES	TDP1 cell CPT	IL-1B inflam inh	uPA surface inh	HT1080 IDH1KD tx	TDP1 cell noCPT	HT1080-NT tox
O=C(Nc1ccc(S(=O)(=O)NCc2ccccc2)cc1)C1CCCCC1	?	2.8	2.3%	-13.2%	?	-5.7%
CCCS(=O)(=O)NC(=O)C1(C)CCN(C(=O)COc2ccc(Cl)cc2Cl)C1 (stereo not drawn)	-3.0%	22.9	.	7.4%	-17.2%	13.9%
O=C(NC(=S)N1CCOCC1)c1cn(-c2ccccc2)nc1-c1ccc(F)cc1	?	-25.1	-3.4%	-7.5%	?	-11.9%
COc1cccc(NC(=O)C(=O)NCCC2CCCCN2S(=O)(=O)c2cccs2)c1 (stereo not drawn)	?	-9.0	-6.8%	-15.4%	16.4µM*	-3.7%
Cc1cc(C(=O)OCn2nnc3ccccc3c2=O)c(C)n1-c1ccccc1	?	-9.4	9.2%	-19.7%	18.4µM*	-2.8%
COc1ccccc1C(=O)N1CCN(Cc2c[nH]c3ccccc23)CC1	14.6µM*	-0.6	-7.8%	13.3%	16.4µM*	9.6%
CCOc1nc(Nc2ccc(F)cc2)nc(N2CCN(c3ccc(OC)cc3)CC2)n1	?	-17.4	-9.3%	-1.5%	14.6µM*	-1.8%
O=C(c1ccc2c(c1)N(Cc1ccc(Cl)cc1)C(=O)c1ccccc1S2(=O)=O)N1CCc2ccccc21	5.8µM*	.	.	.	7.31µM*	.
c1ccc(-c2nccc3ccccc23)cc1	-4.3%	24.9	-4.0%	9.6%	2.6%	8.4%
O=C(C[C@H]1C/C=C\CC[C@@H](Cc2ccc(F)cc2)C(=O)O[C@@H](c2ccccc2)CNC1=O)N[C@H](CO)Cc1ccccc1	18.4µM*	-0.4	1.6%	-21.3%	?	?
COc1ccc2nc(C)[nH]c(=O)c2c1	0.2%	10.3	2.6%	16.3%	9.8%	13.9%
Cc1nc2ccc(NC(=O)c3cc(S(=O)(=O)N(C)c4ccccc4)ccc3Cl)cc2s1	1.84µM*	28.9	-8.2%	-21.3%	1.84µM*	?
COc1cccc(NC(=O)c2oc3ccccc3c2NC(=O)C2CCCCC2)c1	?	.	.	.	16.4µM*	.
CCOC(=O)c1cnc(-n2nc(C)cc2C)nc1N(C)C	?	-10.2	-12.2%	11.1%	?	13.0%
Cc1cc(NC(=O)CSc2cn(CCNC(=O)c3ccccc3)c3ccccc23)no1	-21.2%	-16.3	8.2%	4.1%	?	0.0%
CC1CCN(S(=O)(=O)c2ccc3nc(N4CCN(c5ccccc5F)CC4)ccc3c2)CC1	-13.6%	.	.	.	?	.
Cc1ccc(S(=O)(=O)NCCC(=O)Nc2ccncc2)cc1C	?	-0.7	2.4%	-3.4%	?	-16.3%
O=C(Nc1ccccc1C(=O)OCc1cc(=O)n2nc(C3CC3)sc2n1)c1cccc(F)c1	-8.2%	.	.	.	0.0%	.
CCCNC(=O)Cn1nc(-c2ccccc2OC)ccc1=O	-3.5%	7.2	.	-1.7%	-9.1%	-0.1%
CCCCCn1c(N2CCC(Cc3ccccc3)CC2)nc2c1c(=O)[nH]c(=O)n2C	7.31µM*	-86.7*	10.2%	?	?	20.6µM*
COc1ccc(CCNC(=O)COC(=O)c2cc(=O)[nH]c3ccccc23)cc1	-16.3%	15.5	1.4%	1.0%	-12.0%	-1.9%
CCCN(CCC)S(=O)(=O)c1ccc(Cl)c([N+](=O)[O-])c1	?	-102.8*	-4.2%	23.1µM*	14.6µM*	?
CCOc1nc(Nc2ccc(OC)c(Cl)c2)nc(N2CCN(c3ccc(OC)cc3)CC2)n1	18.4µM*	?	-7.4%	-6.6%	23.1µM*	-0.2%
COc1nc(Nc2ccc(OC)c(Cl)c2)nc(OC)n1	-14.1%	-10.8	-7.1%	0.4%	?	-0.2%
CCCN(C(=O)Cn1ncc2c1-c1ccccc1OC2)c1cccc(C)c1	?	.	.	.	16.4µM*	.
SMILES	TDP1 cell CPT	IL-1B inflam inh	uPA surface inh	HT1080 IDH1KD tx	TDP1 cell noCPT	HT1080-NT tox
N#Cc1ccc(OCc2nnc(SCC(=O)c3ccccc3)n2-c2ccccc2)cc1	23.1µM*	-18.7	-7.5%	-7.6%	?	-7.4%
Cc1ccc(OCC(=O)Nc2cccc(OCc3cc(=O)n4cccc(C)c4n3)c2)cc1C	14.6µM*	.	.	.	18.4µM*	.
CCN(CC)c1ccc(NC(=O)CSc2ccsc2[N+](=O)[O-])c(C)c1	?	-3.8	-1.5%	0.5%	18.4µM*	6.1%
O=C(O)c1ccc(-n2ncc3c2/C(=C/c2cccc([N+](=O)[O-])c2)CC3)cc1	16.4µM*	31.6	4.2%	6.0%	?	10.2%
COc1cccc(-c2cc(NCc3cccnc3)ncn2)c1	11.3%	.	.	.	0.0%	.
CC1(C)C2([N+](=O)[O-])CN3CC1([N+](=O)[O-])CN(C2)C3c1ccccc1 (stereo not drawn)	11.1%	-13.0	.	-0.2%	-4.4%	2.0%
CC(=O)Nc1c(C)nn(-c2ccccc2)c1N1CCC(C(=O)NCc2cccc(F)c2)CC1	-11.1%	.	.	.	-20.2%	.
O=C(Nc1cccc(C(=O)O)c1)/C(=C\c1ccc2c(c1)OCO2)NC(=O)c1ccc(Br)cc1	-1.3%	14.8	0.8%	-3.8%	?	-7.4%
Cc1ccc(Cl)cc1N1CCN(C(=O)CCCCCn2c(=O)[nH]c3ccccc3c2=O)CC1	0.731µM*	.	.	.	0.651µM*	.
COc1ccc(-n2c(=O)c(CCC(=O)N3CCC(C)CC3)nc3ccccc32)cc1	18.4µM*	-3.8	-5.5%	-0.5%	?	-1.4%
Cc1c(-c2nc(-c3ccc4c(c3)[nH]c(=O)n4C)no2)cccc1[N+](=O)[O-]	7.0%	.	.	.	4.6%	.
COC(=O)c1ccccc1OCCOCCOc1cccc2ccc(C)nc12	?	23.0	1.5%	-19.2%	23.1µM*	?
Cc1cc(S(=O)(=O)NCc2ccco2)c(C)cc1Cl	?	1.2	-7.4%	-2.3%	?	-14.0%
CC(=O)c1ccc(N2CCN(C(=O)c3n[nH]c4ccccc34)CC2)cc1	?	-21.0	1.2%	-11.1%	?	-8.3%
COc1ccc(S(=O)(=O)Nc2noc3ccccc23)cc1	-5.4%	0.0	-0.4%	0.0%	-10.7%	7.5%
